Here are results for 19 compounds from PubChem BioAssay (NCI).

Compounds without any hit were thinned out: in the full panel of roughly 79,000, 15% have a hit. Unmarked numbers belong to inactive results. Activity calls are given as the source filed them. Cut-off read from the data, not from the text of the source: active = growth inhibition above about 70%; inactive = the rest.

Experiment [1] is described as follows: NCI Yeast Anticancer Drug Screen. Data for the rad50 strain (AID 155).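 Note: 0% = growth of vehicle-only cultures of the same strain.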 As to conditions: S. cerevisiae rad50 strain growth inhibition; at 50.0 µM; active compounds read high. Put shortly:
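Yeast carrying a defined DNA repair defect were exposed to test compounds, and growth was compared with vehicle-treated controls to give percent inhibition.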

Experiment [2] is described as follows: NCI Yeast Anticancer Drug Screen. Data for the mec2-1 strain (AID 157). As to conditions: S. cerevisiae mec2-1 strain, at 50.0 µM, active compounds read high. In a few lines:
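Growth inhibition is read against vehicle-treated controls after compound exposure of the mec2-1 yeast strain, which is defective in DNA damage repair or cell cycle control.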

A short description of experiment [3]: NCI Yeast Anticancer Drug Screen. Data for the sgs1 mgt1 strain (AID 161).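 Note: 0% = growth of cultures given vehicle only.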 Particulars: S. cerevisiae sgs1 mgt1 strain, at 50.0 µM, active compounds read high. In a few lines:
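This yeast growth screen uses a strain with defined DNA-repair lesions; compound-treated growth is compared with vehicle-treated growth.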

The nature of experiment [4]: NCI Yeast Anticancer Drug Screen. Data for the cln2 rad14 strain (AID 165).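 Note: 0% = growth equal to vehicle treated cultures.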 As to conditions: S. cerevisiae cln2 rad14 strain, at 50.0 µM, active compounds read high. Put shortly:
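Growth inhibition, relative to vehicle-treated controls, is the read-out. The test organism is a yeast strain with defined genetic alterations, cln2 rad14.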

Experiment [5] can be described thus: NCI Yeast Anticancer Drug Screen. Data for the bub3 strain (AID 167). Particulars: S. cerevisiae bub3 mutant strain, at 50.0 µM, active compounds read high. In a few lines:
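Compounds were applied to a genetically altered yeast strain carrying a cell-cycle control defect. Growth inhibition was scored against vehicle-treated controls.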

Experiment [6] in a line: NCI Yeast Anticancer Drug Screen. Data for the mlh1 rad18 strain (AID 175). As to conditions: S. cerevisiae mlh1 rad18 strain growth inhibition; at 50.0 µM; active compounds read high. Put shortly:
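Cells of a genetically altered yeast strain, deficient in DNA damage repair, were treated with compound. Their growth was then compared with that of vehicle-treated cultures to give inhibition.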

Take `COc1ccc(C(=CC2=CC(=O)C3=C(CCCC3)C2=O)c2ccc(OC)cc2)cc1`: the growth inhibition was 19.8% in experiment [1]; -4.25% in experiment [2]; -4.6% in experiment [3]; -3.7% in experiment [4]; 0.55% in experiment [5]; 7.2% in experiment [6].
Turning to `CC(C)=CC1C(COC(=O)c2ccccc2Cl)C1(C)C` (centres undefined), the growth inhibition in experiment [1] was 1%; in experiment [2], -8.3%; in experiment [3], -2.9%; in experiment [4], -27.9%; in experiment [5], -12.4%; in experiment [6], 18.8%.
For `O=C(Oc1ccc(-c2ccc([N+](=O)[O-])cc2)cc1)c1ccccc1`, the growth inhibition in experiment [1] was 29.8%; in experiment [2], 3.9%; in experiment [3], 17%; in experiment [4], 15.4%; in experiment [5] it was 19.9%; in experiment [6], 8.25%.
Regarding `O=C(c1ccccc1)[C@H]1Nc2ccc(Cl)cc2[C@H]2CCC[C@@H]12`, the growth inhibition in experiment [1] is -2.4%; in experiment [2], -30.2%; in experiment [3], 0.1%; in experiment [4] it was 10.2%; in experiment [5], -14.6%; in experiment [6] it was -17.1%.
In the case of `c1ccc2c(N=C(Nc3cccc4ccccc34)c3cccc4ccccc34)cccc2c1`, the growth inhibition is 20.4% in experiment [1]; 19.6% in experiment [2]; 35.8% in experiment [3]; 28.9% in experiment [4]; 17.3% in experiment [5]; 13.6% in experiment [6].
For `Cc1cnn(-c2ccccc2)[n+]1[O-]`, the growth inhibition in experiment [1] is 0.65%; in experiment [2] it was 11.5%; in experiment [3], 9.5%; in experiment [4], -28.8%; in experiment [5], 9.6%; in experiment [6], 6.4%.
As to `O=[N+]([O-])c1ccccc1S(=O)NCc1c(Cl)cccc1Cl` (centres undefined), the growth inhibition in experiment [1] is 14.1%; in experiment [2], 13.3%; in experiment [3], 24.5%; in experiment [4], 22.5%; in experiment [5] it was 5.2%; in experiment [6], 24.5%.
As to `O=C(O)CC(NC(=O)C(CC(=O)OCc1ccccc1)NC(=O)OCc1ccccc1)C(=O)OCc1ccccc1` (centres undefined), the growth inhibition in experiment [1] was 44.5%; in experiment [2] it was 20.6%; in experiment [3] it was 27.4%; in experiment [4], 24.4%; in experiment [5] it was -5.8%; in experiment [6] it was 36.6%.
For the compound `CCCCNC(=O)c1cc2c(cc1Cl)Sc1nccn1S2(=O)=O`, the growth inhibition in experiment [1] was -1.1%; in experiment [2] it was -0.3%; in experiment [3] it was 1.35%; in experiment [4], 9.2%; in experiment [5], 43.9%; in experiment [6], 28.6%.
For the compound `[CH3][Sn]([CH3])([O]C(=O)c1ccc2c(c1)OCO2)[O]C(=O)c1ccc2c(c1)OCO2`, the growth inhibition was -0.15% in experiment [1]; -3.25% in experiment [2]; -11% in experiment [3]; -12.7% in experiment [4]; -9.7% in experiment [5]; -9.9% in experiment [6].
As to `C/C=C(\c1ccccc1)N1CCOCC1`, the growth inhibition in experiment [1] was 17.9%; in experiment [2], -9.15%; in experiment [3], -8.6%; in experiment [4], -37.5%; in experiment [5] it was 7.1%; in experiment [6], 5.25%.
As for `COC(C)(C)C/C=C/C(C)=C/C=C/C(C)=C\C=C\C(C)=C\C=C\C=C(C)\C=C\C=C(C)\C=C\C=C(C)\C=C\CC(C)(C)OC`, the growth inhibition is -10.8% in experiment [1]; -1.65% in experiment [2]; -26.9% in experiment [3]; 2.25% in experiment [4]; -12.2% in experiment [5]; -12.1% in experiment [6].
`OC1Cn2cc(Br)c[n+]2C1` (centres undefined): the growth inhibition was 8.3% in experiment [1]; -5.5% in experiment [2]; -21.5% in experiment [3]; 1.2% in experiment [4]; -2% in experiment [5]; -13.6% in experiment [6].
Regarding `CCCCC(CC)CC#N` (centres undefined), the growth inhibition was 6.15% in experiment [1]; -20.1% in experiment [2]; 21.1% in experiment [3]; 6.05% in experiment [4]; -4.35% in experiment [5]; 10.7% in experiment [6].
For `Fc1cccc(CSC(=S)Nc2ccc(Cl)c(C(F)(F)F)c2)c1`, the growth inhibition was 99.1% (active) in experiment [1]; 99.5% (active) in experiment [2]; 99.5% (active) in experiment [3]; 99.2% (active) in experiment [4]; 99.2% (active) in experiment [5]; 99% (active) in experiment [6].
Consider `COC(=O)CSc1[nH]c2nc(C)nc(Nc3ccccc3)c2c1C#N`, for which the growth inhibition was -13.8% in experiment [1]; -19.2% in experiment [2]; -9.85% in experiment [3]; -6.75% in experiment [4]; -27.8% in experiment [5]; 16.1% in experiment [6].
For the compound `N#CC1C[C@@H]2CC3(CCC2CN1C(=O)c1ccccc1)OCCO3` (some centres undefined), the growth inhibition in experiment [1] is 8.25%; in experiment [2], -9.6%; in experiment [3] it was -12.1%; in experiment [4] it was -24.6%; in experiment [5], 0.9%; in experiment [6], -14%.
Take `COc1ccccc1/C=C1\CCC(CCN2CCOCC2)C1=O` (centres undefined): the growth inhibition is 44.4% in experiment [1]; 37.7% in experiment [2]; 52.5% in experiment [3]; 58.6% in experiment [4]; 39.9% in experiment [5]; 41.5% in experiment [6].
Take `Cc1ccc(C(=O)/C=C/c2ccc(N(C)C)cc2)cc1`: the growth inhibition in experiment [1] was 38.8%; in experiment [2], 1.95%; in experiment [3] it was 34.8%; in experiment [4], 30.9%; in experiment [5], 29.4%; in experiment [6] it was 43.8%.
